Molecules are shown by their SMILES. Active and inactive are the calls of the source. How the calls were made is not given here.

The target in the experiment is Pantothenate synthetase (Mycobacterium tuberculosis (strain ATCC 25618 / H37Rv)) (UniProt P9WIL5). Put plainly: Coupled enzyme confirmation of inhibitors against recombinant Mtb PanC (AID 375).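 Further: 0% = full reaction with vehicle and 100% = no enzyme background.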 Particulars: coupled enzyme assay; at 10 µM, active compounds read high.
Chain of Pantothenate synthetase (Mycobacterium tuberculosis (strain ATCC 25618 / H37Rv)) (P9WIL5 whole entry, looked up): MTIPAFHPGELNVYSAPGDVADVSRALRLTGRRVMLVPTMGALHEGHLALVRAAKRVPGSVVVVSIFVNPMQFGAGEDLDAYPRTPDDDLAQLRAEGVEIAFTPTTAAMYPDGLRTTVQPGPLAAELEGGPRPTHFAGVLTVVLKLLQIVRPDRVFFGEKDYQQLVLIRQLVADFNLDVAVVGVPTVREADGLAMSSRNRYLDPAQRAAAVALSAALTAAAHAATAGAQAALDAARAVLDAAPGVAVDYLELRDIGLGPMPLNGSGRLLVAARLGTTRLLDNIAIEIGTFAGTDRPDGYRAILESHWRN
As to `Brc1ccc2[nH]c3nc(SCCN4CCOCC4)nnc3c2c1`, the inhibition was 0% (inactive).
Under `Cc1ccc(S(=O)(=O)NCCC(=O)OCn2nnc3ccccc3c2=O)cc1` stands 1% (inactive); under `O=C(COc1ccccc1Cl)N1CCCC1`, 2% (inactive).
Under `CCN(CC)CCOC(=O)c1ccc(NC(=O)COc2cc(=O)n(CC)c3ccccc23)cc1` stands 2% (inactive).
Next, `Cc1nnc(N2C(=O)c3oc4ccccc4c(=O)c3C2c2ccco2)s1` (stereo not given): 2% (inactive); `O=C(NCc1cccs1)C1CC(=O)N(c2ccccc2)C1` (stereo not given): 0% (inactive); `COc1cc2c(cc1OC)-c1nnc(-c3cccs3)n1C(C)(C)C2`: 0% (inactive).
`O=C(c1ccco1)N1CCN(C(=O)c2ccc(Cn3cc(Br)cn3)o2)CC1`: the inhibition was 4% (inactive).
Under `CC1Cc2ccccc2N1NC(=O)c1ccc(Cl)c(S(N)(=O)=O)c1` (stereo not given) stands 0% (inactive).
Next, `Cc1ccccc1NC(=O)C1CC(=O)N(c2ccccc2F)C1` (stereo not given): 1% (inactive); `CC1C/C=C/C=C/C=C/C=C/C(O[C@@H]2O[C@H](C)[C@@H](O)[C@H](N)[C@@H]2O)CC2OC(O)(CC(O)CC3OC3/C=C/C(=O)O1)CC(O)C2C(=O)O` (stereo not given in full): 5% (inactive); `O=[n+]1c2c(n([O-])c3c1CCCC3)CCCC2`: 0% (inactive).
Consider `CC(C)(C)Cc1nc(-c2ccccn2)no1`, for which the inhibition is 0% (inactive).
Under `O=C(c1ccccc1Oc1nnnn1-c1ccccc1)N1CCOCC1` stands 0% (inactive).
Under `Nc1nc(-c2ccc(Br)s2)c(Br)s1` stands 2% (inactive).
Next, `Cc1nnc(SCC(=O)N2CC(=O)Nc3ccccc32)n1-c1ccccc1`: 2% (inactive); `Cn1nnnc1SCC(=O)Nc1ccccc1-c1ccccc1`: 2% (inactive); `COc1cccc(OC)c1C(=O)N1CCN(S(=O)(=O)c2ccc(C)cc2)CC1`: 1% (inactive).
On to `CCc1[nH]nc2c1C1(CCN(C(=O)OCc3ccccc3)CC1)C(C#N)=C(N)O2`, for which the inhibition is 0% (inactive).
On to `CC(=O)O[C@H]1C(=O)[C@]2(C)[C@H]([C@H](OC(=O)c3ccccc3)[C@]3(O)C[C@H](OC(=O)[C@H](O)[C@@H](NC(=O)c4ccccc4)c4ccccc4)C(C)=C1C3(C)C)[C@]1(OC(C)=O)CO[C@@H]1C[C@@H]2O`, for which the inhibition was 9% (inactive).
Next, `CCN1CCN(C(c2cccs2)C(C)NC(=O)c2ccccc2)CC1` (stereo not given): 12% (inactive); `COc1cc([C@@H]2c3cc4c(cc3[C@H](O)[C@H]3COC(=O)[C@H]23)OCO4)cc(OC)c1OC`: 0% (inactive).
Next, `COC(=O)CSc1nnc(-c2cccs2)n1-c1ccc(Cl)cc1`: 4% (inactive); `Cc1[nH]nc2c1C(CCc1ccccc1)C(C#N)=C(N)O2` (stereo not given): 0% (inactive); `COc1ccc(NC(=O)c2oc3ccccc3c2NC(=O)c2ccco2)cc1`: 0% (inactive).
Turning to `CCC(C(=O)NC1CCCC1)N(Cc1ccco1)C(=O)Cn1nnc(-c2ccc(C)cc2)n1` (stereo not given), the inhibition was 5% (inactive).
Next, `COc1cc(C(=O)Nc2nc(-c3cccs3)cs2)cc(OC)c1OC`: 0% (inactive); `Cc1ccc(S(=O)(=O)CCC(=O)Nc2ccc3c(c2)OCO3)cc1`: 6% (inactive); `Cc1cccc(NC(=O)c2cc(NC(=O)c3ccco3)ccc2N2CCCCC2)c1`: 2% (inactive).
Next, `Cc1nc2cc(C(=O)O)ccc2n1-c1ccc(F)cc1F`: 2% (inactive).
Next, `Cc1ccc(Nc2nc(N)nc(CN3CCN(Cc4ccc5c(c4)OCO5)CC3)n2)cc1`: 0% (inactive); `Cc1cc(NC(=O)Cn2cnc3c(cnn3C(C)(C)C)c2=O)no1`: 3% (inactive).
On to `CCc1nc(C)ccc1OCC(=O)O`, for which the inhibition is 3% (inactive).
Consider `O=C(Cc1cccs1)Nc1ccccc1C(=O)O`, for which the inhibition was 4% (inactive).
Next, `CCC(c1nnc(SCC(=O)NCC2CCCO2)n1Cc1ccccc1)N(C)C` (stereo not given): 0% (inactive); `COc1ccc(C(=O)c2ccccc2)c(O)c1`: 1% (inactive).
Under `O=C(NCC(=O)N(CCc1ccccc1)C(C(=O)NC1CCCC1)c1cccnc1)c1ccco1` (stereo not given) stands 3% (inactive); under `COc1cc(CC(=O)Nc2ncc(C)s2)cc(OC)c1OC`, 0% (inactive).
Next, `Cc1ccc(NC(=O)CCC(=O)O)cc1F`: 0% (inactive); `NC(=O)CCS(=O)(=O)CCN1CCCCC1`: 0% (inactive).

Broadly, the inhibition is how much of the control response was suppressed.

(Values after PubChem BioAssay.)
